Results filed as inconclusive are left out. Entries that show only a call come without a potency. Calls of active or inactive are those of the source. The call rests on the fitted dose curve; in most records, active means well fitted inhibition curve with a large enough effect; inconclusive means small, poorly fitted or top-dose-only effect; inactive means no such curve, though single readings can be large or run the other way.
Each compound was assayed against Muscarinic acetylcholine receptor M1 (Rattus norvegicus) (UniProt P08482) (assay: qHTS Assay for Antagonists of Acetylcholine Muscarinic M1 Receptor: Measurement of IP-One Response (AID 944; further: nearly all actives have a fitted effect of over 75% in size)). Conditions: CHO-M1 cells, IP-One HTRF, antagonist mode; series mostly up to 46.1 µM.
Sequence of Muscarinic acetylcholine receptor M1 (Rattus norvegicus) (P08482 whole entry, looked up): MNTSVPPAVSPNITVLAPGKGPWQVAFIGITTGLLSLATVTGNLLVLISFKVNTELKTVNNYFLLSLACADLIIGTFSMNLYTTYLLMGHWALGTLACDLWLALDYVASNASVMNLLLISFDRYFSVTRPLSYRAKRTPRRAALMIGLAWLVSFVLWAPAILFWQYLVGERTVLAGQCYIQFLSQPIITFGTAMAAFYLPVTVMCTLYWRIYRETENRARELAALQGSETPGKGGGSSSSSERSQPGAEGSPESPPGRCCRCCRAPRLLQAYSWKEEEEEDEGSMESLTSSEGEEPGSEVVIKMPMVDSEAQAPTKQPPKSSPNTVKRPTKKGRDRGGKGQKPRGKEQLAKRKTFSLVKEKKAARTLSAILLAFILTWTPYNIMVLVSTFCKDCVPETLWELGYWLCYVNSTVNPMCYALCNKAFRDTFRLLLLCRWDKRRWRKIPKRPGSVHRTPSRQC
Excerpt: NIH Molecular Libraries Screening Centers Network [MLSCN]
NIH Chemical Genomics Center [NCGC]
Acetylcholine muscarinic M1 receptor is a G-protein coupled receptor (GPCR) coupling to the Gq G protein. It is mainly expressed in brain and functionally related to the learning and memory processes. The agonists of this receptor have the potential for the treatment of Alzheimer's disease and cognitive impairments associated with Schizophrenia.
Upon an activation of the M1 receptor, phosholipase C (PLC) is activated to produce inositol 1,4,5-trisphosphate (IP3) and diacyl glycerol (DAG). The IP3 is very rapidly hydrolyzed to IP2, IP1 and then inositol by a series of enzymes and Ca2+ is quickly pumped back into ER by the calcium pump on the ER membrane, which effectively switches off the IP3 and Ca2+ signaling. For compound screen, the changes in intracellular free Ca2+ concentration can be measured by the fluorescence calcium dye such as Fura-2, Fluo-3 and Fluo-4 with a fluorescence kinetic plate reader. IP1 or total IPs including IP1, IP2 and IP3 are usually measured as an alternative method for assessing the function of Gq-coupled GPCRs. We have applied a time-resolved fluorescence based (TR-FRET) IP1 assay in which an IP1 specific antibody is used to detect the labeled IP1 tracer. When the cell lysate contains the elevated IP1, the TR-FRET between the labeled antibody and IP1 tracer is disrupted resulting in a reduction in the total signal. Since the TR-FRET is used, a homogenous assay with out cell wash and medium change is possible which also can be miniaturized into the high density format for HTS.
We have obtained a M1-CHO cell line transfected with rat acetylcholine M1 receptor and optimized this IP-One assay with this cell line for compound screening as a counter-screen assay for other Gq-coupled GPCRs.
NCGC Assay Protocol Summary:
The CHO-M1 (CHO-M1) cell line transfected with the rat acetylcholine muscarinic M1 receptor was obtained from American Type Culture Collection (ATCC). The cells were maintained in call culture flasks with F12 Kaighn's media (Invitrogen) supplemented with 10 % FBS, 100 units/ml penicillin, 100 ug/ml streptomycin and 250 ug/ml geneticin (Invitrogen) at 37C, 5 % CO2 in a humidified atmosphere. At 90-95 % confluence, the cells were then detached in 15 ml 0.25 % trypsin by 3 minutes incubation at 37C and centrifuged at 1000 RPM to remove the trypsin solution. The resulting cell pellet was resuspended in the cell freezing media containing 10 % DMSO (Invitrogen) at a density of 4 x 10^7 cells/ml. The aliquots of cells at 0.5 - 1 ml per vial were frozen down slowly at 1 degree C/min using a Cryo 1 degree C freezing container in the presence of isopropanol (Nalgene Nunc, Rochster, NY) overnight in a -80C freezer. The frozen cells were then transferred to liquid nitrogen for the storage up to one year.
The resuspended frozen cells were plated at 3 ul/well with 2000 cells in the black, tissue culture treated, clear bottom 1536-well plates. The cells were cultured at 37C, 5 % CO2 for overnight to allow the cells recovering from the frozen state. 20 nl/well of compound in DMSO solution was added to the assay plate and incubated for 10 min. Carbachol was prepared in stimulation buffer (10mM Hepes, 1mM CaCl2, 0.5 mM MgCl2, 4.2 mM KCl, 146 mM NaCl, 5.5 mM glucose 50mM LiCl 50mM pH7.4) which was added to the assay plate at 1 ul/well. After an incubation with carbachol at 37C, 5 % CO2 for 30 min, all the wells in the assay plate were added with 1 ul/well of d2 conjugated IP1 (d2-IP1) and 1 ul/well of Eu+ cryptate conjugated anti-IP1 antibody (Eu+-Ab), both from the IP-One kit (Cisbio USA., Inc.). After 10 min incubation at the room temperature, the assay plates were measured in the HTRF detection mode in ViewLux plate reader (Ex=337 nm. Em(1)=620 and Em(2)=665 nm)
1536-well assay protocol:
(1) 4 ul/well containing 2000 M1-CHO cells in 1536 tissue culture treated white plate
(3) Add 23 nl compound diluted in DMSO
[…]
Potency means the concentration at half of the fitted maximal effect.

| SMILES | Potency |
| --- | --- |
| O=C(O)C[C@@H]1CCCc2ccccc2[C@H]1O | inactive |
| NCCC[C@@](N)(C(=O)O)C(F)F | inactive |
| NC[C@@H]1O[C@@H](O[C@H]2[C@@H](O)[C@H](O[C@@H]3[C@H](O)[C@H](N)C[C@H](N)[C@H]3O[C@@H]3O[C@@H](CO)[C@H](O)[C@H](O)[C@@H]3N)O[C@H]2CO)[C@H](N)[C@H](O)[C@@H]1O | inactive |
| N[C@H](Cc1cccc(-c2ccccc2CP(=O)(O)O)c1)C(=O)O | inactive |
| OC[C@@H]1O[C@@H](n2cnc3c(Nc4ccccc4)ncnc32)[C@@H](O)[C@H]1O | inactive |
| CCCCC#Cc1nc(N)c2ncn([C@@H]3O[C@@H](C(=O)NCC)[C@H](O)[C@@H]3O)c2n1 | inactive |
| O=C1[C@@H]2C=CC=CC2=NC(=S)N1CCN1CCC(=C(c2ccc(F)cc2)c2ccc(F)cc2)CC1 | inactive |
| FC(F)(F)c1cc(CO[C@@H]2CCCN[C@H]2c2ccccc2)cc(C(F)(F)F)c1 | inactive |
| CCCCC[C@H](O)CCCC(=O)O | inactive |
| NC(=S)c1ccc[n+]([C@@H]2O[C@@H](COP(=O)([O-])OP(=O)(O)OC[C@@H]3O[C@@H](n4cnc5c(N)ncnc54)[C@@H](OP(=O)(O)O)[C@H]3O)[C@@H](O)[C@H]2O)c1 | inactive |
| CCCCCCCCCC(=O)N[C@@H](CN1CCOCC1)[C@@H](O)c1ccccc1 | inactive |
| CCCCCCCCCCCCCCCCCCNC(=O)OC[C@@H](COP(=O)([O-])OCC[n+]1ccsc1)OC | inactive |
| CCCCCC[C@@H]([C@H](C)O)n1cnc2c(N)ncnc21 | inactive |
| COc1cccc2c1[C@@H]1CN(CCCCn3c(=O)[nH]c4c(sc5ncc(-c6ccccc6)nc54)c3=O)C[C@H]1CO2 | inactive |
| CCN1CCC[C@@H]1CNC(=O)c1c(O)c(Cl)cc(Cl)c1OC | inactive |
| O[Si@](CCCN1CCCCC1)(c1ccc(F)cc1)C1CCCCC1 | 1.41 µM (active) |

| SMILES | Potency |
| --- | --- |
| C/C=C1\C(=O)C[C@@H]2[C@@H]3CCC4=CC(=O)CC[C@@]4(C)[C@H]3CC[C@@]12C | inactive |
| Cn1c(=O)c2c(nc(/C=C\c3cccc(Cl)c3)n2C)n(C)c1=O | inactive |
| COc1cc([C@H]2c3cc4c(cc3[C@@H](O)[C@@H]3COC(=O)[C@H]23)OCO4)cc(OC)c1OC | inactive |
| Nc1ncnc2c1ncn2[C@@H]1O[C@@H](COP(=O)(O)OP(=O)(O)OP(=O)(O)OP(=O)(O)OC[C@@H]2O[C@@H](n3cnc4c(N)ncnc43)[C@@H](O)[C@H]2O)[C@H](O)[C@@H]1O | inactive |
| C[C@@]12CCC(=O)C=C1CC[C@@H]1[C@@H]2[C@H](O)C[C@]2(C)[C@@H]1CC[C@]2(O)C(=O)COC(=O)CCC(=O)O | inactive |
| CC(=O)O[C@@H]1C[C@]2(C)[C@H](C[C@@H](O)[C@H]3[C@@]4(C)CC[C@@H](O)[C@@H](C)[C@@H]4CC[C@@]32C)/C1=C(\CCC=C(C)C)C(=O)O | inactive |
| Nc1ncnc2c1ncn2[C@@H]1O[C@@H](CO)[C@H](O)[C@@H]1O | inactive |
| O=c1[nH]c(=O)n([C@H]2C[C@H](O)[C@H](CO)O2)cc1/C=C\Br | inactive |
| CN1CCN([C@@H]2Cc3ccccc3Sc3ccc(Cl)cc32)CC1 | 10 µM (active) |
| O=C(/C=C\c1ccc(O)cc1)c1ccc(O)cc1O | inactive |
| CNC(=O)[C@@H]1O[C@@H](n2cnc3c(NCc4cccc(I)c4)ncnc32)[C@H](O)[C@@H]1O | inactive |
| Nc1ccn([C@@H]2O[C@@H](CO)[C@@H](O)[C@H]2O)c(=O)n1 | inactive |
| COC(=O)C1=C(C)NC(C)=C(C(=O)OCCN(C)Cc2ccccc2)[C@@H]1c1cccc([N+](=O)[O-])c1 | 17.8 µM (active) |
| CC1CCN(CC[C@@H]2CCCN2S(=O)(=O)c2cccc(O)c2)CC1 | 14.1 µM (active) |
| CCCN(CCc1ccccc1)[C@H]1CCc2c(O)cccc2C1 | 2.82 µM (active) |
